# Source: ChEMBL document CHEMBL3988442, “University of Dundee, Small-Polar-MMV Screening Library” (2021)
# Screen size: about 48,000 compounds; about 13,000 (27%) showed an effect of 50% or more. The list shows a part of the results.
# Tested on: Wolbachia pipientis
# Assay: Anti-Wolbachia Cell-Based Screen
# Format: functional
# Set-up: scale not given: in the data most compounds retested in dose-response had high values
# Conditions: 5 µM
row,SMILES,Percent Effect
1,Cc1nn(CCO)cc1CN1CCC(C(C)N2CCCC2)CC1 (stereo not drawn),9.031%
2,CCn1nc(CC(C)C)cc1C(=O)N1CCN([C@H]2CCCC[C@@H]2O)CC1,0.6704%
3,O=c1cc(CN(CCO)C2CC2)nc2ccccn12,-7.428%
4,Cc1ccc(NC(=O)CNc2ccn(CC(N)=O)n2)c(Cl)c1,2.31%
5,CCS(=O)(=O)Cc1ccn(-c2cccc(F)c2)n1,-0.3225%
6,COC(=O)CCc1c(C)nc2cc(O)nn2c1C,10.93%
7,O=C(NCc1ccc(-n2cncn2)nc1)c1cc(Cl)ccn1,100.5%
8,FC(F)(F)c1cc(C2CCCN(c3ncccn3)C2)n2ccnc2n1 (stereo not drawn),126.4%
9,O=C(c1c[nH]nn1)N1CCN(C(c2ccccc2)C(F)(F)F)CC1 (stereo not drawn),0.659%
10,CC(C)COC1CCN(C(=O)c2ccc(C(F)(F)F)[nH]c2=O)CC1,17.18%
11,Cc1nccnc1N1Cc2cnc(CC(C)C)nc2C1,-0.1537%
12,COCCNc1nc2c(c(NCc3ccncc3)n1)CCNCC2,24.23%
13,CCc1nc(CN2CCCC(NCc3ccc(C(N)=O)cc3)C2)no1 (stereo not drawn),-8.136%
14,CC1=N[C@@]2(CC[C@@H]3CN(Cc4ccccc4F)C[C@@H]32)C(=O)N1C,100.6%
15,O=C(CN1CCCC(c2ccn[nH]2)C1)Nc1nncs1 (stereo not drawn),12%
16,CCc1nnc2n1CCN(C(=O)C(C)COCc1ccccc1)C2 (stereo not drawn),5.124%
17,COc1ncc(CN2CCCC(c3[nH]ncc3S(C)(=O)=O)C2)cn1 (stereo not drawn),102.2%
18,Cc1ccc(NCCCNC(=O)C2CCCN(Cc3ccco3)C2)nc1 (stereo not drawn),-3.633%
19,CCC(C)C(=O)N(Cc1ccccn1)C1CC1 (stereo not drawn),-10.35%
20,CC(NC(=O)COc1ccccc1I)C1CC1 (stereo not drawn),10.59%
21,Cn1cc(CN2CCC3(CC(=O)N(c4ccc5c(c4)OCO5)C3)C2)cn1.O=C(O)C(F)(F)F (stereo not drawn),-18.04%
22,Cc1cc(=O)n(C)cc1NC(=O)Cc1cccc(F)c1,-4.709%
23,COc1cccc(Nc2nc(N3CCCC3)nc3c2CNCC3)c1.Cl,154.5%
24,COCCc1noc(CN2CCCC2Cn2nc(C)cc2C)n1 (stereo not drawn),100.2%
25,CN(CCCc1nccn1C)C(=O)C1CCN(C(=O)C2CC2)CC1,15.41%

row,SMILES,Percent Effect
1,Cc1ccc(CN2CCC3(CC2)OC(C(=O)N(C)C)c2ccccc23)o1.O=C(O)C(F)(F)F (stereo not drawn),8.053%
2,CCc1nc(C2CCCN2C(=O)CCc2nc(C(C)(C)C)no2)no1 (stereo not drawn),121.6%
3,N#Cc1cccnc1NCc1cccc(C(=O)NCC2CCCCO2)c1 (stereo not drawn),-17.65%
4,Cc1noc(CSc2ccc(C(F)(F)F)cn2)n1,-11.43%
5,CCc1ncc(CNCc2cccnc2N(C)C)cn1,101.7%
6,CC(C)n1nc(CN2CCOCC2)c2c1CN(C(=O)c1ccno1)C2.O=C(O)C(F)(F)F,102.9%
7,Cc1cccc(C(C)NCC2CCS(=O)(=O)CC2)c1 (stereo not drawn),-4.903%
8,CCCc1nnc(NC2CCN(C3CCSCC3)CC2)o1,-8.087%
9,CN(CCOCC1CC1)C(=O)Nc1ccc([S+](C)[O-])cc1 (stereo not drawn),90.95%
10,CC(C)C1CN(S(=O)(=O)Cc2cccc(C#N)c2)CCS1 (stereo not drawn),-6.809%
11,Cn1c(CN2CCOCC2)cc(=O)c(O)c1CN1CCCC1,100.1%
12,COc1cccc(OC)c1C(=O)N1C[C@@H](CN(C)C)[C@@H](CO)C1,-5.352%
13,FC(F)(F)CCc1ccnc(NC2CCOC2)n1 (stereo not drawn),0.7283%
14,Cc1ccccc1CN1CCN(C(=O)CCn2ccccc2=O)CC1,-43.85%
15,CCc1noc(C)c1C(=O)N1CCCC1c1c(C)nn(C)c1OC (stereo not drawn),-9.828%
16,O=C(NCc1nncn1C1CC1)C1(c2ccc(F)cc2)CCCC1,-0.2127%
17,CC(C(=O)NCc1ccnc(OCC(F)(F)F)c1)n1cncn1 (stereo not drawn),8.582%
18,CCn1ncc(Cn2cc(Cl)c(N)n2)c1C,0.6319%
19,CCOc1ccc(Cl)cc1C(C(=O)O)N1CCCC1 (stereo not drawn),-26.77%
20,CS(=O)(=O)N1CCC2(CC1)CC(NCC1CC1)c1ccccc12.O=C(O)C(F)(F)F (stereo not drawn),107.6%
21,CN(CCO)CC1COCCN1C(=O)C1(c2cccs2)CCCC1.O=CO (stereo not drawn),2.363%
22,COc1cc(C)c2c(c1C)C[C@H]([C@H](C)C(=O)O)CC2,-11.67%
23,O=C(NCc1nnc2n1CCC2)N1CCC2(CCCCC2)CC1,10.88%
24,COc1cccc(OC)c1OCCN1C(=O)CCNC1=O,70.56%
25,CO[C@H]1CO[C@@]2(CCCN(C(=O)N(C)C)C2)C1,112.3%

row,SMILES,Percent Effect
1,CCN(CC)c1ncccc1CNCc1ccc(-c2ccn[nH]2)s1,103.4%
2,Cc1cc(-c2nn(C)c(Cl)c2CN2CC[C@@](O)(C3CCC3)[C@H](C)C2)no1,9.361%
3,CCN(CC)Cc1ccccc1NC(=O)N(C)Cc1ccc(OC)cc1,-34.67%
4,CC1N(c2cnn(C)c2)C(=O)COC12CCN(c1ncccn1)CC2.O=C(O)C(F)(F)F (stereo not drawn),116.4%
5,COC1CN(C(=O)CC(C)C)CCC(=O)N(C)c2ccccc21 (stereo not drawn),94.68%
6,CC1CCCCN1c1nc2c(c(=O)[nH]1)CCN(Cc1ccccc1F)C2 (stereo not drawn),109.6%
7,CCCOc1ccc(CNC2CCCc3c2cnn3CC)cc1OC (stereo not drawn),1.181%
8,O=C(N1CCOCC1)N1CCN(c2ccc(Cl)nn2)C(=O)C1,98.36%
9,CC(C)C(=O)N1CCCC(c2cncc(Oc3cccnc3)n2)C1 (stereo not drawn),130.5%
10,O=C(c1cc2c([nH]c1=O)CCC2)N1CCCCC1c1cccc(F)c1 (stereo not drawn),-12.81%
11,CCc1ccc(OCC(O)CN2CCC(O)CC2)cc1 (stereo not drawn),11.05%
12,Cc1oc(-c2ccco2)nc1CC(=O)NCC(C)(C)N(C)C,-56.87%
13,COC(=O)CCCNC(=O)N1CCc2c(F)ccc(F)c2C1,-9.292%
14,Cc1nc(C)n(CC2CCCN(CCOc3cccc(C#N)c3)C2)n1 (stereo not drawn),-2.683%
15,COc1ccc(C(C)Nc2ncc(C(N)=O)cc2Cl)cc1OC (stereo not drawn),2.755%
16,c1cncc(-c2ccc3c(c2)CCC32CCNCC2)c1,-33.05%
17,O=C(c1ncncc1Cl)N1CCN(c2ccc(Cl)cc2)CC1,-23.14%
18,Cc1ncoc1C(=O)N1CCCC(C(=O)c2cccc(OC(C)C)c2)C1 (stereo not drawn),-0.1018%
19,CN(C)C(=O)CN1CC[C@]2(CN(CC3CC3)C[C@H]2c2ccccc2)C1=O.O=C(O)C(F)(F)F,97.34%
20,COCc1nc(C(=O)N(Cc2ccccc2)CC(C)C(=O)O)cs1 (stereo not drawn),6.809%
21,Cc1c(C2c3nc[nH]c3CCN2CCOCc2ccccc2)cnn1C (stereo not drawn),5.205%
22,O=C(Cc1ccccc1F)N1CCC[C@@H]1Cn1c(=O)oc2ccccc21,111.4%
23,O=C(c1ccc2ncsc2c1)N1CCC(C(=O)O)(n2cccn2)CC1,-48.02%
24,COc1ncnc(N(C)C)c1NC(=O)Cc1c[nH]c2ccc(F)cc12,-15.56%
25,O=C(O)C(F)(F)F.O=C(c1ccoc1)N1CCOC2(COCCN(c3ncccn3)C2)C1 (stereo not drawn),21.15%

row,SMILES,Percent Effect
1,COc1ccc(NC(=O)C(C)n2cncn2)cn1 (stereo not drawn),104.1%
2,CN(Cc1noc2c1CCCC2)C(=O)Cn1cnc2ccccc2c1=O,0.7727%
3,CCc1cc(NC2CCN(S(C)(=O)=O)CC2)n2nc(C)c(C)c2n1,-8.298%
4,CCc1nc(CCNc2ncccc2S(N)(=O)=O)sc1C,-14.32%
5,CCOc1cc(C(=O)N2CC=C(c3ccc(O)cc3)CC2)ccn1,-12.82%
6,COc1ccsc1C(=O)Nc1cc(Cl)c(=O)n(C)c1,-0.9546%
7,CC[C@@]1(O)CCN(C(=O)c2ccc(-c3cccc(F)c3)cc2)C[C@H]1O,-0.249%
8,O=C(C[C@@H]1COC[C@H]2CN(C(=O)c3ccccn3)C[C@@H]12)N1CCCC1.O=C(O)C(F)(F)F,106.7%
9,CC(C)=CCN1C[C@@H](C(=O)O)C[C@H](C(=O)Nc2ccc(C)nc2)C1,93.94%
10,Cc1nc(CN2C[C@@H]3CN(C(=O)CC(F)(F)F)C[C@@H]3C2=O)cs1,-5.241%
11,Cc1nc2c(c(=O)n1C)CN(C(=O)C1CCCN(C(=O)N(C)C)C1)C2 (stereo not drawn),1.11%
12,Cn1cc(C(=O)Nc2ccnc(Oc3ccccc3)c2)ccc1=O,-17.65%
13,CCn1nc(CC(C)C)cc1C(=O)N1C[C@H](O)[C@@H](N2CCCCC2)C1,-3.036%
14,CCOc1cc(CNC(=O)C(C#N)c2nc(C)cs2)ccc1OC(F)F (stereo not drawn),-3.55%
15,Cc1ccc(Cl)cc1S(=O)(=O)NCc1cnc(N(C)C)n1C,-1.472%
16,Cc1oncc1C(=O)N1CCC(O)(CN2CCOCC2)C(C)(C)C1 (stereo not drawn),29.5%
17,CC(C)c1nc(C2CCCN(C(=O)c3nccn4ccnc34)C2)no1 (stereo not drawn),101.8%
18,CCC(=O)N1CCc2c(O)nc(C3CCCCN3C(=O)C3CC3)nc2C1 (stereo not drawn),88.1%
19,COc1ncccc1CNC(=O)c1c[nH]c(=O)c(Br)c1,-2.261%
20,CN(Cc1ccccc1CN1CCCC1)C(=O)c1c(O)cccc1O,-3.98%
21,Cc1cc(C(=O)N[C@H]2CC[C@@]3(CCC(=O)N3)CC2)no1,-22.87%
22,O=C(C1CCCCC1)N1CCCC2(CCN(c3cnccn3)CC2)C1.O=C(O)C(F)(F)F,1.174%
23,CCN(CC1CCOCC1)C(=O)CCNC(=O)c1ccccc1F,-3.146%
